Source: PubChem BioAssay
An excerpt weighted towards active compounds, which were near 1.8% of everything screened.
PDI inh = inhibitors of human protein disulfide isomerase; PDI insulin aggregation turbidity, A650, 90 min; inhibition, % at 10 µM; actives 0.052% (n = 350,000); AID 588391;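 active means mean inhibition across replicates of 30% or more, whatever share of single replicates reach that level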
ERAP1 HTS inh = ERAP1 (human) enzyme inhibition. recombinant ERAP1, Leu-AMC fluorescence, 60 min. inhibition, % at 10.7 µM. actives 0.15% (n = 340,000);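 active means mean replicate inhibition of at least 30%, or all replicates individually reaching that 30% level; inactive means mean below 30% and not every replicate reaching it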;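 further: 0% = neutral control wells and 100% = L-leucinethiol positive control wells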
Target sequence (Q9NZ08 whole entry, looked up): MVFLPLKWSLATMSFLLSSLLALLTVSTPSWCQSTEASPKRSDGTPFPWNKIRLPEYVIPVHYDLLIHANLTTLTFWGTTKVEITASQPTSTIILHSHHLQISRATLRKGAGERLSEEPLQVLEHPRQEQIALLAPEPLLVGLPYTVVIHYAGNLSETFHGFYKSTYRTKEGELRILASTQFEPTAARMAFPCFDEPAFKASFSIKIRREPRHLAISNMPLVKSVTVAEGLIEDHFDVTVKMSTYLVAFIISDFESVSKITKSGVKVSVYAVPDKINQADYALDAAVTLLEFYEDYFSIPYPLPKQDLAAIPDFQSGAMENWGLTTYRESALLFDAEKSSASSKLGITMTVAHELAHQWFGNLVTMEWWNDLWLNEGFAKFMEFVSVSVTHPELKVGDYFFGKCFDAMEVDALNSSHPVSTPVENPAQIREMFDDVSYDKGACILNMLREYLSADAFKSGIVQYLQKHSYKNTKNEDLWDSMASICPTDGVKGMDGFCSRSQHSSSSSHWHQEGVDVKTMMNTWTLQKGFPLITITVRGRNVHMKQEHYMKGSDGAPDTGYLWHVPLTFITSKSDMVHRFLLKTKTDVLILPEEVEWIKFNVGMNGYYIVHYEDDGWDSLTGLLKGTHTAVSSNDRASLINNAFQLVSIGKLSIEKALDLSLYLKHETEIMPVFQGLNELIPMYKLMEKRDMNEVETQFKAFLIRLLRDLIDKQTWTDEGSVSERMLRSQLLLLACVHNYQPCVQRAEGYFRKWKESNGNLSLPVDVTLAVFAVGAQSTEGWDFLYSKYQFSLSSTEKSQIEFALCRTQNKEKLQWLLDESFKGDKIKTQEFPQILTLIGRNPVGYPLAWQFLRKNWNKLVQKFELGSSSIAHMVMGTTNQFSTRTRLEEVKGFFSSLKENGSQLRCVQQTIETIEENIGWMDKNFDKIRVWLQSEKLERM
AF4-AF9 inh = MLL-AF4/AF9 protein interaction inhibition. actives 0.47% (n = 350,000). P42568. AlphaScreen, biotin-AF4 peptide binding to FLAG-AF9. inhibition, % at 10 µM. AID 651704;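 active means every replicate reaching a set inhibition limit, whatever the replicate mean, cut at about 25% in these data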;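 further: 0% = plate neutral control median and 100% = total signal loss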
DENV2 CPE rescue = inhibitors of DENV2 cytopathic effect. DENV2-infected cells, cytopathic effect rescue, plate reader. CPE inhibition, % at 9.99 µM. actives 1.7% (n = 350,000); in the data active means CPE inhibition above about 20%, passing the limit was not always enough; tested in BHK-21 cells;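 further: 0% = median of neutral control wells and 100% = median of positive control wells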
ERp5 inh = inhibitors of human ERp5 | ERp5 insulin aggregation, absorbance 650 nm, 90 min | inhibition, % at 9.99 µM | actives 0.05% (n = 350,000);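 active means mean replicate inhibition above about 25%, with every replicate also reaching it, limit read from the data, passing the limit was not always enough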
Starred values were filed as active, the others as inactive; . = no result shown.

SMILES | PDI inh | ERAP1 HTS inh | AF4-AF9 inh | DENV2 CPE rescue | ERp5 inh
O=S(=O)(NC[C@H]1N[C@@H](CO)[C@H]1c1ccc(C2=CCCC2)cc1)c1ccccc1 | . | -0.8 | -2.2 | 32.1* | -0.9
C[C@H](CO)N1C[C@H](C)[C@@H](CN(C)C(=O)NC2CCCCC2)Oc2ccc(NC(=O)CCC(F)(F)F)cc2CC1=O | . | 0.6 | 0.7 | 31.9* | 0.9
COc1ccc2cc3cc(C(=O)NCCC(C)C)oc3nc2c1 | -4.9 | 4.0 | -32.6 | 3.4 | 10.8
C[C@@H]1CCCCO[C@@H](CN(C)Cc2ccc(Cl)c(Cl)c2)[C@H](C)CN([C@H](C)CO)C(=O)c2cc(N(C)C)ccc2O1 | . | 0.5 | 60.7* | 3.2 | -3.1
CCC(=O)Nc1ccc2c(c1)OC[C@@H](C)N(C(C)=O)C[C@H](C)[C@H](OC)CN(C)C2=O | . | 0.6 | -2.6 | 27.4* | 0.1
C[C@@H]1CCCCO[C@@H](CN(C)S(=O)(=O)c2ccc(F)cc2)[C@H](C)CN([C@@H](C)CO)C(=O)c2cc(NC(=O)CCCN(C)C)ccc2O1 | . | 0.5 | 6.7 | 21.3* | -0.1
CC(C)NC(=O)Nc1ccc2c(c1)C(=O)N([C@@H](C)CO)C[C@H](C)[C@H](CN(C)S(=O)(=O)c1ccc(F)cc1)OCCCC[C@H](C)O2 | . | -0.5 | 2.3 | -2.9 | -2.9
C[C@H](CO)N1C[C@H](C)[C@@H](CN(C)C(=O)C2CC2)Oc2ncc(C#CC3CCCC3)cc2C1=O | . | -0.9 | -0.8 | 25.3* | -4.8
O=S(=O)(N[C@@H]1CC[C@@H](CCn2cc(-c3cccnc3)nn2)O[C@@H]1CO)c1ccccc1 | . | -2.0 | 0.0 | 10.4 | -2.4
COc1ccc(CC(=O)OCC(=O)c2ccc(OC)cc2)cc1 | 3.1 | . | . | . | .
O=C(NCC1CC1)c1onc(CSc2ccc(F)c(F)c2)c1C(=O)NCC1CC1 | -2.3 | -7.1 | 0.2 | 63.5* | 3.0
C[C@@H]1CCCCO[C@H](CN(C)CC2CCCCC2)[C@@H](C)CN([C@H](C)CO)C(=O)c2cc(NS(=O)(=O)c3ccccc3)ccc2O1 | . | -0.5 | -4.7 | 27.6* | 0.6
Cc1noc(C)c1NC(=O)Nc1cccc2c1O[C@H](CN(C)Cc1ccc3c(c1)OCO3)[C@@H](C)CN([C@H](C)CO)C2=O | . | -6.3 | -0.9 | 1.1 | 0.2
Cc1ccc(S(=O)(=O)N(CC(=O)O)Cc2ccco2)cc1 | 10.5 | 1.1 | -1.5 | 28.0* | -5.4
C[C@@H]1CCCCO[C@H](CN(C)Cc2ccncc2)[C@H](C)CN([C@H](C)CO)C(=O)c2cc(NS(=O)(=O)c3ccccc3)ccc2O1 | . | -2.8 | -2.8 | 28.0* | -1.1
COc1cccc(NC(=O)N[C@@H]2CC[C@@H](CC(=O)N3CCOCC3)O[C@@H]2CO)c1 | . | 1.4 | -2.1 | 64.1* | -0.6
C[C@@H]1CN([C@H](C)CO)C(=O)c2cccc(NC(=O)c3ccncc3)c2O[C@H]1CN(C)Cc1ccc(C(=O)Nc2ccccc2N)cc1 | . | -2.7 | 10.4 | 12.7 | -4.4
Cn1cnc(S(=O)(=O)N2C[C@@H](O)COC[C@@H]3O[C@@H](CC(=O)NCc4cccc(F)c4)CC[C@H]32)c1 | . | 0.1 | -2.1 | -3.7 | 2.0
CC(=O)Nc1ccc(OCC[n+]2cccc(C(N)=O)c2)cc1 | 5.8 | -2.6 | -0.4 | 2.6 | -0.5
C[C@H](CO)N1C[C@H](C)[C@@H](CN(C)S(=O)(=O)c2ccc(F)cc2)Oc2ccc(NC(=O)Nc3ccc4c(c3)OCO4)cc2CC1=O | . | 3.6 | 3.1 | 5.8 | -6.0
COc1cccc(C(=O)NNC(=O)c2cccnc2)c1 | 0.0 | 0.9 | -5.3 | -4.6 | 3.0
Cc1ccc(NC(=S)NCc2ccc3[nH]c4c(c3c2)CCCC4)cc1 | . | 3.2 | -0.2 | -6.9 | 4.4
O=C(/C=C/c1ccc(Cl)cc1)NC(=S)Nc1ccccc1C(=O)O | 5.4 | -5.9 | -1.1 | 23.4* | 1.9
O=C(Nc1cccc(F)c1)N1CC(=O)N2[C@H](CO)[C@H](c3ccc(C#CCC4CCCC4)cc3)[C@@H]2C1 | . | -0.2 | -4.0 | 0.4 | 4.4
C[C@@H]1CN([C@H](C)CO)C(=O)Cc2cc(N(C)C)ccc2O[C@@H]1CN(C)Cc1ccc(-c2ccccc2)cc1 | . | -0.8 | 44.0* | 1.9 | 0.1
SMILES | PDI inh | ERAP1 HTS inh | AF4-AF9 inh | DENV2 CPE rescue | ERp5 inh
CC(Sc1nc2cc(Cl)ccc2s1)C(=O)Nc1cccc(S(=O)(=O)N2CCOCC2)c1 (stereo unspecified) | 4.3 | 3.0 | 2.0 | 32.9* | 3.6
C[C@@H]1CN([C@@H](C)CO)C(=O)Cc2cc(NC(=O)C3CCCCC3)ccc2O[C@H]1CN(C)CC1CC1 | . | -0.5 | 0.8 | 75.8* | -4.9
C[C@H](CO)N1C[C@H](C)[C@H](CN(C)Cc2ccc(C(=O)Nc3ccccc3N)cc2)Oc2ccc(NC(=O)Cc3cn(C)c4ccccc34)cc2C1=O | . | -1.4 | -1.4 | -10.3 | -3.1
CCNC(=O)C[C@H]1CC[C@H]2[C@@H](COC[C@@H](O)CN2C(=O)C2CCCC2)O1 | . | 2.6 | -2.2 | 107.3* | -7.9
O=C1C(Cl)=C(N2CCCCCC2)C(=O)N1c1ccc(Cl)cc1 | 4.6 | -1.2 | 4.2 | 75.9* | 0.3
CO[C@H]1CN(C)C(=O)c2cc(NC(=O)C3CCC3)ccc2OC[C@H](C)N(Cc2ccncc2)C[C@H]1C | . | 2.3 | -4.6 | -9.0 | -4.2
C#CCOCCOCCOCCNc1nc(N2CCN(C(=O)[C@H](CCCCN)n3cc(CN)nn3)CC2)nc(N2CCN(C(=O)[C@H](CCCCN)n3cc(CN)nn3)CC2)n1 | 23.4 | -6.3 | 56.7* | -13.9 | -6.7
CC#CCN1C(=O)N[C@@H](c2ccccc2)C(C(=O)OC)=C1C | 5.5 | -4.8 | -4.9 | 32.6* | 1.5
Cc1ccsc1C(=O)OCC(=O)NC1CCS(=O)(=O)C1 (stereo unspecified) | -6.1 | 2.2 | -0.9 | 2.4 | 4.2
CN(C)CC/C=C1/c2cc(F)ccc2Sc2ccc(Cl)cc21 | 8.9 | 3.5 | 37.2* | 4.6 | -8.8
COc1ccc(CC(=O)Nc2ccc(C)c(S(=O)(=O)N3CCCCCC3)c2)cc1 | 14.6 | -7.9 | -2.7 | 35.4* | 0.2
CCc1cc(=O)oc2cc(C)cc(OC(C)C(=O)NC(Cc3c[nH]c4ccc(O)cc34)C(=O)O)c12 (stereo unspecified) | . | -0.7 | -0.8 | 67.7* | -4.0
CCCC#Cc1ccc([C@H]2[C@@H](CO)N3C(=O)CN(C(=O)NC4CCCC4)C[C@H]23)cc1 | . | -0.4 | 1.4 | -1.9 | -2.4
COc1ccc(-c2ccc([C@H]3[C@@H](C#N)N(C(=O)C4CC4)[C@@H]3CO)cc2)cc1 | . | 1.7 | -0.6 | 55.7* | 8.4
C/C=C/c1cnc2c(c1)C(=O)N([C@@H](C)CO)C[C@@H](C)[C@H](CN(C)S(=O)(=O)c1cccs1)O2 | . | -3.5 | -2.5 | -11.0 | -1.3
C[C@@H]1CN([C@H](C)CO)C(=O)c2cccc(NS(=O)(=O)c3ccc(F)cc3)c2O[C@@H]1CN(C)Cc1ccccc1 | . | 2.6 | -1.7 | -4.8 | 3.2
O=C(C[C@@H]1CC[C@@H]2[C@H](COC[C@@H](O)CN2C(=O)Nc2ccccc2)O1)NCc1ccccc1F | . | -2.7 | -0.6 | -3.2 | -0.7
C[C@@H]1CCCCO[C@@H](CN(C)C(=O)c2ccccc2)[C@H](C)CN([C@@H](C)CO)C(=O)c2cc(NC(=O)Nc3ccc(F)cc3)ccc2O1 | . | -4.1 | -9.0 | 9.4 | -4.4
C[C@H](CO)N1C[C@H](C)[C@@H](CN(C)CC2CCCCC2)Oc2ccc(NC(=O)Nc3ccc(F)cc3)cc2C1=O | . | -2.5 | 4.4 | 27.2* | -0.2
COc1ccc(-c2ccccc2[C@@H]2[C@@H](C#N)N(C(=O)C3CC3)[C@H]2CO)cc1 | . | 0.1 | -1.3 | 26.5* | -0.4
O=c1c2ccccc2sn1-c1ccc(Cl)cc1Cl | -4.8 | 81.4* | -10.3 | 0.9 | 0.9
